Among the data in PubChem BioAssay are z-score values, retold here.
Also: test concentration not given here.

One assay is described as follows: compound effects on hepatocellular carcinoma cell viability – HepG2, calcein-AM fluorescence, 48 h, basal, profiling panel (AID 1164). The following applies: higher = more signal.
Turning to `CC(C)N1C(=O)c2ccccc2[C@@H](C(=O)NC2CC2)[C@@H]1c1ccc(CO)cc1`, the z-score was 0.476.

Regarding `COC(=O)c1nc2oc1CC[C@@H](CO)NC(=O)N(C)Cc1cnnn1C[C@H](Cc1ccccc1)NC2=O`, the z-score was 0.537.

Take `C=CCNC(=O)[C@@H]1[C@H]2C(=O)O[C@H](c3ccccc3)[C@H](c3ccccc3)N2[C@H](c2ccc(O)cc2)[C@@]12C(=O)N(C(=O)OCCOC)c1ccc(C#CC3(O)CCCCCC3)cc12`: the z-score was 0.446.

In the case of `O=C1C=C(c2ccccc2)C(=O)c2ccc([C@H]3Oc4ccccc4S(=O)(=O)N4CCC[C@@H]34)cc21`, the z-score was -1.07.

Turning to `C=C(COC)/C(=C/C[C@H](OC(C)=O)c1ccc(OCCO)cc1)c1cc(C(=O)OC)ccc1OC`, the z-score is 0.883.

Turning to `CC(C)[Si](C#C[Si](C(C)C)(C(C)C)C(C)C)(O[C@H](C)c1cn([C@H](CO)Cc2ccccc2)nn1)C(C)C`, the z-score was 0.341.

Consider `CC1CC/C=C\[C@H]2OC34C=CCN(C(C)C)C(=O)[C@H]3N(CCCCCCO)C(=O)[C@@H]4C2C(=O)O1` (some centres not stated), for which the z-score was 0.25.

On to `CC1CC/C=C\[C@H]2OC34C=CCN(c5ccc(Cl)cc5)C(=O)[C@H]3N(CCCCCO)C(=O)[C@]4(C)C2C(=O)O1` (some centres not stated), for which the z-score was 0.843.

As to `COCCCNC(=O)[C@@]1(Sc2ccc(C)cc2)CC(=O)N(C2CCCCC2)[C@@H]1c1ccc(CO)cc1`, the z-score was -0.574.

`[N-]=[N+]=Nc1ccccc1[C@H]1OC(c2ccc(OCCCO)cc2)=N[C@@]1(Cc1ccccc1)C(=O)N1CCCCC1`: the z-score was -0.683.

In the case of `CC(C)OC(=O)C=C1C[C@@H](c2ccc(C(F)(F)F)cc2)O[C@@H](c2ccc(C(F)(F)F)cc2)O1`, the z-score was 0.114.

Regarding `[N-]=[N+]=Nc1ccccc1[C@@H]1OC(c2ccc(OCCCO)cc2)=N[C@]1(Cc1ccccc1)C(=O)NCC(O)CO` (some centres not stated), the z-score is -0.306.

For the compound `[N-]=[N+]=Nc1ccccc1C[C@]1(C(N)=O)N=C(c2ccc(OCCCO)cc2)O[C@H]1c1ccccc1N=[N+]=[N-]`, the z-score was -1.84.

`C[C@@H]1NC(=O)[C@@]23C(=O)N[C@@H](Cc4ccccc4)C2[C@H](C)[C@@]2(C)O[C@H]2C3/C=C/C/C=C\CNC(=O)[C@@H]2CCCN2C1=O` (some centres not stated): the z-score was -0.0552.

As for `COCCCNC(=O)[C@]1(CCS(=O)(=O)c2ccccc2)N=C(c2ccc(OCCCO)cc2)O[C@@H]1c1ccccc1N=[N+]=[N-]`, the z-score is 0.683.

In the case of `O=C1OCCC/C=C\[C@H]2OC34C=CCN(CCN5CCOCC5)C(=O)[C@H]3N(CCCCCCO)C(=O)[C@@H]4C12` (some centres not stated), the z-score is 1.18.

The nature of another assay: compound effects on multiple myeloma cell viability – MM1S, calcein-AM fluorescence, 48 h, basal, profiling panel (AID 1165).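 Also: viability of MM1S multiple myeloma cells under basal unstimulated conditions.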 The following applies: higher = more signal.
On to `[N-]=[N+]=NCc1ccccc1C[C@@]1(C(=O)N2CCCCC2)N=C(c2ccc(OCCCO)cc2)O[C@@H]1c1ccccc1`, for which the z-score is -3.11.

`O=C1O[C@@H](c2ccccc2)[C@@H](c2ccccc2)N2[C@@H](c3ccc(OCCO)cc3)[C@]3(C(=O)Nc4ccccc43)[C@@H](C(=O)O)[C@H]12`: the z-score is 0.243.

On to `CC(CO)N1C(=O)[C@@H]2[C@H]3C(=O)OCC=C[C@H]3OC23C=CCN(C(C)(C)C)C(=O)[C@@H]13` (some centres not stated), for which the z-score was 1.08.

Take `CN1C(=O)C2C=CC(C(O)c3cccc4ccccc34)N(N3CCCCC3)C2C1=O` (configuration not stated): the z-score is -1.21.

As for `CN(C)C(=O)[C@]1(CCS(=O)(=O)c2ccccc2)N=C(c2ccc(OCCCO)cc2)O[C@@H]1c1ccccc1N=[N+]=[N-]`, the z-score was -0.133.

Turning to `COC(=O)[C@@]1(Cc2ccc(F)cc2)[C@H]2c3cc(C(=O)N4CCCC4)n(CCc4ccc(O)c(O)c4)c3C[C@H]2CN1C(=O)c1ccccc1`, the z-score is -3.48.

With `CN(C)CCCNC(=O)[C@@]1(c2ccc([N+](=O)[O-])cc2)CC(=O)N(CC23CC4CC(CC(C4)C2)C3)[C@@H]1c1ccc(CO)cc1I`, the z-score was -3.97.

For `Cc1cc(C)c(C(O)C2C=CC3C(=O)NC(=O)C3N2Nc2ccc(Cl)cc2Cl)c(C)c1` (configuration not stated), the z-score was -3.52.

On to `COCCOC(=O)N1C(=O)[C@@]2(c3cc(C#CC4=CCCCC4)ccc31)[C@H](c1ccc(OCCO)cc1)N1[C@H](c3ccccc3)[C@H](c3ccccc3)OC(=O)[C@H]1[C@@H]2C(=O)N1CCN(c2ncccn2)CC1`, for which the z-score was -0.759.

For the compound `C=CCC(OC(C)=O)[C@@H]1[C@@H](N(Cc2ccc(-c3ccccc3)cc2)C(=O)Cc2ccc(F)cc2)c2cc(OCCCO)ccc2N1C(=O)Cc1ccc(OC)cc1` (some centres not stated), the z-score was 0.399.

Take `COC(=O)[C@@]1(Cc2ccc(OC)cc2)[C@H]2c3cc(C(=O)N(C)C)n(C[C@H](O)CO)c3C[C@H]2CN1C(=O)c1ccccc1`: the z-score is -1.99.

As to `Cn1cccc1C(O)C1C=CC2C(=O)NC(=O)C2N1Nc1ccc(Cl)cc1Cl` (configuration not stated), the z-score was -3.45.

As to `COc1ccc([Si](C)(C)[C@@H]2[C@@H](CC(=O)N(CCO)Cc3ccccc3)O[C@]3(C(=O)N(Cc4cccc(N5C(=O)c6cccc7cccc5c67)c4)c4ccccc43)[C@H]2C)cc1`, the z-score is -1.48.

With `Cc1ccc(S[C@]2(C(=O)NCC(F)(F)F)CC(=O)N(Cc3ccccc3C(F)(F)F)[C@@H]2c2ccc(CO)cc2I)cc1`, the z-score was -1.56.

For the compound `CCOc1cc(C(O)C2C=CC3C(=O)N(c4ccccc4)C(=O)C3N2Nc2ccc(C#N)cc2)ccc1O` (configuration not stated), the z-score was -1.49.

`COCCOC(=O)N1C(=O)[C@@]2(c3ccccc31)[C@H](C(=O)N1CCN(c3ncccn3)CC1)[C@H]1C(=O)O[C@H](c3ccccc3)[C@H](c3ccccc3)N1[C@@H]2c1ccc(O)cc1`: the z-score was -1.41.

Take `CCCC[C@@H]1C[C@H]1[C@@H](NC(=O)c1cccs1)c1ccc(C(F)(F)F)cc1`: the z-score was -0.771.

As to `COC(=O)c1ccc([C@H](NC(=O)c2ccco2)[C@]2(C)C[C@H]2C2CCCCC2)cc1`, the z-score was -2.65.

As to `O[C@@H](Cc1ccccc1)[C@@H](/C=C/C1CC1)N(CC#Cc1ccccc1)Cc1cccc(Cl)c1`, the z-score was -0.217.

Regarding `N#Cc1ccc(C(O)C2C=CC3C(=O)N(c4ccccc4)C(=O)C3N2Nc2ccccc2)cc1` (configuration not stated), the z-score is 0.41.

With `CC(C)N1C(=O)c2ccccc2[C@@H](C(=O)NC2CC2)[C@@H]1c1ccc(CO)cc1`, the z-score was -0.0123.

`COC(=O)c1nc2oc1CC[C@@H](CO)NC(=O)N(C)Cc1cnnn1C[C@H](Cc1ccccc1)NC2=O`: the z-score is 1.01.

Consider `C=CCNC(=O)[C@@H]1[C@H]2C(=O)O[C@H](c3ccccc3)[C@H](c3ccccc3)N2[C@H](c2ccc(O)cc2)[C@@]12C(=O)N(C(=O)OCCOC)c1ccc(C#CC3(O)CCCCCC3)cc12`, for which the z-score is 0.362.

With `O=C1C=C(c2ccccc2)C(=O)c2ccc([C@H]3Oc4ccccc4S(=O)(=O)N4CCC[C@@H]34)cc21`, the z-score is -3.23.

Turning to `C=C(COC)/C(=C/C[C@H](OC(C)=O)c1ccc(OCCO)cc1)c1cc(C(=O)OC)ccc1OC`, the z-score is -1.01.

Turning to `CC(C)[Si](C#C[Si](C(C)C)(C(C)C)C(C)C)(O[C@H](C)c1cn([C@H](CO)Cc2ccccc2)nn1)C(C)C`, the z-score is -2.37.

For `CC1CC/C=C\[C@H]2OC34C=CCN(C(C)C)C(=O)[C@H]3N(CCCCCCO)C(=O)[C@@H]4C2C(=O)O1` (some centres not stated), the z-score was 1.2.

Take `CC1CC/C=C\[C@H]2OC34C=CCN(c5ccc(Cl)cc5)C(=O)[C@H]3N(CCCCCO)C(=O)[C@]4(C)C2C(=O)O1` (some centres not stated): the z-score was 0.743.

On to `COCCCNC(=O)[C@@]1(Sc2ccc(C)cc2)CC(=O)N(C2CCCCC2)[C@@H]1c1ccc(CO)cc1`, for which the z-score is -1.59.

As to `[N-]=[N+]=Nc1ccccc1[C@H]1OC(c2ccc(OCCCO)cc2)=N[C@@]1(Cc1ccccc1)C(=O)N1CCCCC1`, the z-score is -3.09.

`CC(C)OC(=O)C=C1C[C@@H](c2ccc(C(F)(F)F)cc2)O[C@@H](c2ccc(C(F)(F)F)cc2)O1`: the z-score is -2.49.

Regarding `[N-]=[N+]=Nc1ccccc1[C@@H]1OC(c2ccc(OCCCO)cc2)=N[C@]1(Cc1ccccc1)C(=O)NCC(O)CO` (some centres not stated), the z-score was -1.94.

With `[N-]=[N+]=Nc1ccccc1C[C@]1(C(N)=O)N=C(c2ccc(OCCCO)cc2)O[C@H]1c1ccccc1N=[N+]=[N-]`, the z-score was -2.29.

As for `C[C@@H]1NC(=O)[C@@]23C(=O)N[C@@H](Cc4ccccc4)C2[C@H](C)[C@@]2(C)O[C@H]2C3/C=C/C/C=C\CNC(=O)[C@@H]2CCCN2C1=O` (some centres not stated), the z-score was 0.37.

On to `COCCCNC(=O)[C@]1(CCS(=O)(=O)c2ccccc2)N=C(c2ccc(OCCCO)cc2)O[C@@H]1c1ccccc1N=[N+]=[N-]`, for which the z-score was -1.41.

As for `O=C1OCCC/C=C\[C@H]2OC34C=CCN(CCN5CCOCC5)C(=O)[C@H]3N(CCCCCCO)C(=O)[C@@H]4C12` (some centres not stated), the z-score is 1.54.
